# Assay results: PubChem BioAssay (NCATS)
# Inconclusive results are not listed. Activity calls are given as the source filed them. The call rests on the fitted dose curve; in most records, active means well fitted inhibition curve with a large enough effect; inconclusive means small, poorly fitted or top-dose-only effect; inactive means no such curve, though single readings can be large or run the other way.
# Target: Retinaldehyde dehydrogenase 3 (Homo sapiens) (UniProt P47895)
# Experiment: qHTS for Inhibitors of the Aldehyde Dehydrogenase Family (ALDH1A3) Primary screen (AID 2061315);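 further: plate controls were DMSO vehicle for no effect and reference inhibitor for full effect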
# Conditions: ALDH inhibition qHTS; series mostly up to 56 µM; activity change, negative = inhibition: at the top concentration
row,SMILES,"activity change, negative = inhibition"
1,Cc1cc(NS(=O)(=O)c2ccc(NS(=O)(=O)Cc3ccc(Cl)c(Cl)c3)cc2)no1,-3.52% (inactive)
2,N#Cc1ccc(-c2ccc(-c3nc4ccccc4c(=O)[nH]3)o2)cc1,-1.47% (inactive)
3,COc1ccc(C2c3c(N)nc(Cc4ccccc4)nc3Oc3ccc4ccccc4c32)cc1OC (centres undefined),-1.7% (inactive)
4,CC(Nc1ncnc2ccc(-c3ccc4c(c3)OCO4)cc12)c1ccco1 (centres undefined),0.0591% (inactive)
5,O=C(NCc1ccc(Oc2ccccc2)cc1)c1nc(-c2cc(Br)c(O)c(Br)c2)no1,-2.46% (inactive)
6,COc1cccc(CNc2ccc(S(=O)(=O)Nc3cccs3)cc2)c1O,-2.44% [at 11.2 µM] (inactive)
7,CC(O)c1ccc(-c2ccc3ncnc(NCC4CCCO4)c3c2)o1 (centres undefined),-8.93% (inactive)
8,Cc1ccc(NS(=O)(=O)c2cc3c(cc2C)NC(=O)CO3)cc1C,-2.54% (inactive)
9,O=C1CCc2cc(S(=O)(=O)Nc3ccccn3)ccc2N1,-6.44% (inactive)
10,CCCC(C)NC(=O)Cn1nc(-c2ccc(C)cc2)ccc1=O (centres undefined),-5.13% (inactive)
11,O=C(NC1CCCc2c1cnn2CCO)c1ccccn1 (centres undefined),-11.1% (inactive)
12,CN(C)c1ccc(C(=O)OCC#CCSc2nnc(-c3cccc4ccccc34)o2)cc1,15.4% (inactive)
13,CC(C)(C)OC(=O)N1CCN(c2ccc(OCc3ccc(-c4ccc(C#N)cc4)o3)cc2)CC1,-1.12% (inactive)
14,CC1=C(C(=O)Nc2ccon2)C(c2nn(C)cc2Cl)N=C(Nc2nc3ccccc3o2)N1 (centres undefined),16% (inactive)
15,OCc1ccc(-c2ccc3ncnc(NCc4cccs4)c3c2)o1,4.65% (inactive)
16,COc1cc(O)c([C@H](CC(=O)N2CC(C)CC(C)C2)c2ccc3c(c2)OCO3)c(OC)c1 (some centres undefined),9.52% [at 114 µM] (inactive)
17,Cc1ccc([S+](=O)([O-])Nc2nn3c(=O)c4ccccc4nc3s2)cc1C,4.35% (inactive)
18,O=C(N1Cc2ccc(Nc3nn4c(=O)c5ccccc5nc4s3)cc2C1)C(F)(F)F,-3.87% (inactive)
19,COc1ccc(CC(NC(C)=O)C(=O)O)cc1 (centres undefined),-14.5% (inactive)
20,COc1ccc(C2Cc3ccccc3C(=O)N2Cc2ccccc2)cc1COc1ccc(NC(C)=O)cc1 (centres undefined),-4.45% (inactive)

row,SMILES,"activity change, negative = inhibition"
1,Fc1ccc(-c2ccc(CNc3nc(-c4ccccc4C(F)(F)F)nc4ccccc34)cc2)cc1,-13.3% (inactive)
2,O=c1c2ccccc2nc2sc(NCc3ccccc3)nn12,-4.33% (inactive)
3,N#Cc1c(-c2ccc(C(F)(F)F)cc2)no[n+]1[O-],-6.59% (inactive)
4,O=C(Cc1ccc(Cl)c(Cl)c1)Nc1ccc(S(=O)(=O)Nc2cncnc2)cc1,23.9% (inactive)
5,CN1CCN(c2cccc(Nc3nn4c(=O)c5ccc(C(F)(F)F)cc5nc4s3)c2)CC1,5.49% (inactive)
6,Cc1cc(C)nc(NC(=S)N2CCN(c3cccc(OC(F)(F)F)c3)CC2)c1,0.274% (inactive)
7,COc1ccc(C2c3ccc(OCc4ccccc4)cc3Oc3ncn(CCN4CCOCC4)c(=N)c32)cc1OC (centres undefined),0.635% (inactive)
8,O=[S+]([O-])(Nc1ccc2ccccc2c1)c1ccc(NCc2ccc(Cl)cc2O)cc1,-2.49% (inactive)
9,CC(C)(C)OC(=O)N[C@@H](Cc1ccc(O[S+](=O)([O-])c2cccc3cnccc23)cc1)C(=O)N1CCN(Cc2ccccc2)CC1,-0.624% (inactive)
10,CC(C)c1ccc(-n2ncc3c(=O)n(CC(=O)Nc4cc(F)ccc4Cl)cnc32)cc1,13.9% (inactive)
11,O=C1CCc2cc([S+](=O)([O-])Nc3ccc(Cl)c(Cl)c3)c(NCCCO)cc2N1,-10% (inactive)
12,CC(C)(C)OC(=O)N1CCN(c2ccc(NCc3cc(-c4ccc(C#N)cc4)co3)cc2)CC1,-3.22% (inactive)
13,O=c1c2ccccc2nc2sc(NS(=O)(=O)c3ccc4c(c3)CCC4)nn12,-5.34% (inactive)
14,CC(C)c1cccc(-n2cnc3cc(C(=O)N4CCCCC4)ccc32)c1,-2.64% (inactive)
15,Cc1c(C(N)=O)[nH]c2c1C(=O)CC(c1ccco1)C2 (centres undefined),-21.6% (inactive)
16,COc1ccccc1NS(=O)(=O)c1cc(NC(=O)c2ccccc2)ccc1N1CCCC1,4.02% (inactive)
17,CCOC(=O)c1[nH]c2c(c1C)CCC(c1ccco1)C2 (centres undefined),-8.34% (inactive)
18,CC(=O)Nc1sc2c(c1-c1nc3ccccc3s1)CCN(C(C)=O)C2,-16.2% (inactive)
19,O=S1(=O)N=C(Oc2ccc3ccccc3c2)c2ccccc21,-12.4% (inactive)
